Reference: PubChem BioAssay (NCATS)
Inconclusive results are not listed. Active and inactive are the calls of the source. Calls follow the shape of the dose curve; as a rule, active = well fitted cell-killing curve with a large enough effect; inconclusive = small, poorly fitted or top-dose-only effect, or effect the other way; inactive = no such curve, though single readings can be large or run the other way. Non-standard residues stand in square brackets, D forms with d. Residues, ends and D or L forms follow the SMILES beside them. *: point of attachment. Nva = CCC[C@H](N)C(=O)O; Cbz = O=C(OCc1ccccc1)*

test: Quantitative High-Throughput drug screen in 47 multiple myeloma cell lines against the NCATS MIPE library collection: OPM1_PLB cell viability assay (AID 1918989); conditions: CellTiter-Glo, 48 h; series mostly up to 45.8 µM; also: nearly all actives have a fitted effect of over 40% in size
Text: PI: Beverly A. Mock Ph.D.
Laboratory of Cancer Biology and Genetics,
Center for Cancer Research, National Cancer Institute,
National Institute of Health, Bethesda, Maryland
Drug resistance and disease progression are common in multiple myeloma (MM) patients, underscoring the need for new therapeutic combinations. […] We hypothesized that effective combinations would reduce MYC expression and enhance p16 activity. […] These preclinical data identify potentially useful drug combinations for evaluation in drug-resistant MM and reveal potential mechanisms of combined drug sensitivity.
Described herein is the primary MIPE qHTS used to cherrypick compounds. Validated compounds were then further tested for potential synergistic activiy.
[1] Peat TJ, Gaikwad SM, Dubois W, Gyabaah-Kessie N, Zhang S, Gorjifard S, Phyo Z, Andres M, Hughitt VK, Simpson RM, Miller MA, Girvin AT, Taylor A, Williams D, D'Antonio N, Zhang Y, Rajagopalan A, Flietner E, Wilson K, Zhang X, Shinn P, Klumpp-Thomas C, McKnight C, Itkin Z, Chen L, Kazandijian D, Zhang J, Michalowski AM, Simmons JK, Keats J, Thomas CJ, Mock BA. Drug combinations identified by high-throughput screening promote cell cycle transition and upregulate Smad pathways in myeloma. Cancer Lett. 2023 Aug 1;568:216284. doi: 10.1016/j.canlet.2023.216284. Epub 2023 Jun 24. PMID: 37356470; PMCID: PMC10408729.
SEQUENCE No. (e.g., 1, 2, 3, etc.); […] (e.g., Cells, Incubation, Reagent, etc.); VALUE and DESCRIPTION.
1; Cells; 5 uL; white, solid bottom 1536-well Greiner assay plate.
2; Compounds; 23 nL; Kalypsis pin tool (Wako USA) equipped with a 1536-well pin head to transfer to the assay plates.
3; Incubation; 48 hours; 37C incubation.
4; Reagent;5uL; CellTiter Glo (Promega).
5; Detector; 425V; Luminescence; Viewlux PerkinElmer.
NOTES (numbers refer to Sequence numbers above)
1. The cell-based screening methods employed in this study were like those previously published. Briefly, the corresponding myeloma cell lines were screened in 1,536-well plates with 500 cells, 5-uL per well for inhibition of cell viability (assessed by measuring ATP levels with CellTiterGlo).
2. NCATS MIPE 4.0 library of approved and investigational drugs were added using the Kalypsis pin tool. Wells treated with DMSO only for 100% viability and media only for 0% viability were used as controls.
3. The assay plates were covered and incubated for 48 hours in a 37C, 5% CO2 incubator with controlled humidity.
4. After 48 hours, CellTilter-GloTM luminescent substrate mix (Promega) reagent was added to the assay plate and plates we incubated for 5 min at room temperature.
5. Signal was measured as median relative luminescence units on a ViewLux (PerkinElmer) multiplate reader.
[1] Heske CM, Davis MI, Baumgart JT, Wilson K, Gormally MV, Chen L, Zhang X, Ceribelli M, Duveau DY, Guha R, Ferrer M, Arnaldez FI, Ji J, Tran HL, Zhang Y, Mendoza A, Helman LJ, Thomas CJ. Matrix Screen Identifies Synergistic Combination of PARP Inhibitors and Nicotinamide Phosphoribosyltransferase (NAMPT) Inhibitors in Ewing Sarcoma. Clin Cancer Res. 2017 Dec 1;23(23):7301-7311. doi: 10.1158/1078-0432.CCR-17-1121. Epub 2017 Sep 12. PMID: 28899971; PMCID: PMC6636827.
Potency is read from the fitted curve at half-maximal effect.

Row | Compound | Potency | viability (% of control)
1 | CC(C)[C@H](CO)Nc1nc(Nc2cccc(Cl)c2)c2ncn(C(C)C)c2n1 | 23500 nM (active) | 
2 | CCNC(=O)Nc1ccc(-c2nc3c(c(N4CCOC[C@H]4C)n2)CCN(C2COC2)C3)cc1 | 1180 nM (active) | 
3 | CCN(CC)CCNC(=O)c1c(C)[nH]c(C=C2C(=O)Nc3ccc(F)cc32)c1C | 1520 nM (active) | 
4 | COc1ccc(CCC(=O)c2c(O)cc(O[C@@H]3O[C@H](CO)[C@@H](O)[C@H](O)[C@@H]3O[C@@H]3O[C@@H](C)[C@H](O)[C@@H](O)[C@@H]3O)cc2O)cc1O | inactive | 
5 | c1ccc(CNc2nc(NCc3ccccc3)c3ccccc3n2)cc1 | 7430 nM (active) | 
6 | COc1cc(C(C)C)c(Oc2cnc(NC(CO)CO)nc2N)cc1I | 1660 nM (active) | 
7 | Cc1cncc2cccc(S(=O)(=O)N3CCCN(C(=O)CN)C[C@@H]3C)c12 | inactive | 
8 | NC(=O)Nc1cc(-c2ccc(CN3CCOCC3)cc2)sc1C(N)=O | 3720 nM (active) | 
9 | C=CC(=O)Nc1cc(NC(=O)c2ccc(C)c(NC(=O)c3ccno3)c2)cc(C(F)(F)F)c1 | 23500 nM (active) | 
10 | CN[C@@H]1C[C@H]2O[C@@](C)([C@H]1OC)n1c3ccccc3c3c4c(c5c6ccccc6n2c5c31)C(=O)N[C@H]4O | 93.5 nM (active) | 
11 | O=C1CSC(=O)N1C(CCc1ccncc1)COc1ccc(-c2cccc([N+](=O)[O-])c2)cc1 (stereo not given) | 16600 nM (active) | 
12 | OCCNC1CCCc2c1[nH]c1ccc(-c3ccccc3)cc21 (stereo not given) | 8330 nM (active) | 
13 | COC(=O)[C@@H]1CC2=CC(=O)CC[C@]2(C)[C@@]23O[C@@H]2C[C@@]2(C)[C@H](CC[C@@]24CCC(=O)O4)[C@@H]13 | inactive | 
14 | C[C@H](CCC(=O)O)[C@H]1CCC2C3C[C@H](O)[C@@H]4C[C@H](O)CC[C@]4(C)C3CC[C@@]21C (stereo not given in full) | inactive | 
15 | COc1cc2ncnc(Nc3cccc(Br)c3)c2cc1OC | 7430 nM (active) | 
16 | OCC(O)C(O)C(O)CO (stereo not given) | inactive | 
17 | CC(=O)OCC(=O)[C@@]1(O)CC[C@H]2[C@@H]3CCC4=CC(=O)CC[C@]4(C)[C@@H]3C(=O)C[C@@]21C | inactive | 
18 | C[C@@]12C[C@@]3(O)O[C@@H](O1)[C@]1(COC(=O)c4ccccc4)[C@@H]3C[C@@]12O[C@@H]1O[C@H](CO)[C@@H](O)[C@H](O)[C@@H]1O | inactive | 
19 | CC(C=CC(=O)NO)=C[C@@H](C)C(=O)c1ccc(N(C)C)cc1 | 332 nM (active) | 
20 | Oc1cc(-c2nc(-c3ccccc3)[nH]c2-c2ccncc2)ccc1Cl | 14800 nM (active) | 

Row | Compound | Potency | viability (% of control)
21 | CCCCCCCCCCCC(CC1OC(=O)C1CCCCCC)OC(=O)C(CC(C)C)NC=O (stereo not given) | inactive | 
22 | C=CC[C@@H]1C=C(C)C[C@H](C)C[C@H](OC)[C@H]2O[C@@](O)(C(=O)C(=O)N3CCCC[C@H]3C(=O)O[C@H](C(C)=C[C@@H]3CC[C@H](O)[C@H](OC)C3)[C@@H](C)[C@@H](O)CC1=O)[C@@H](C)C[C@@H]2OC | 2640 nM (active) | 
23 | C=C1C[C@@]2(O)O[C@@]3(C[C@H]2C(C)C)[C@H](C)CC[C@H]13 | inactive | 
24 | NC(=NCCCCCCN=C(N)N=C(N)Nc1ccc(Cl)cc1)N=C(N)Nc1ccc(Cl)cc1 | 2640 nM (active) | 
25 | CN1[C@H]2CC(OC(=O)[C@@H](CO)c3ccccc3)C[C@H]1[C@H]1O[C@H]12 (stereo not given in full) | inactive | 
26 | CNC(=O)Nc1ccc(-c2nc(N3CC4CCC(C3)O4)c3cnn(C4CCC5(CC4)OCCO5)c3n2)cc1 | 11.8 nM (active) | 
27 | CCN(C(=O)c1c(O)c2c(Cl)cccc2n(C)c1=O)c1ccccc1 | inactive | 
28 | CC(C)(C)[C@H](NC(=O)c1ccc(N)c(Cl)c1)C(=O)N1CCC[C@@H]1C(=O)N[C@H](C#N)CC(=O)O |  | 141% [at 3.51 µM] (inactive)
29 | O=[N+]([O-])c1cn2c(n1)OC[C@@H](OCc1ccc(OC(F)(F)F)cc1)C2 | inactive | 
30 | COc1cccc2c1C(=O)c1c(O)c3c(c(O)c1C2=O)C[C@@](O)(C(=O)CO)C[C@@H]3O[C@H]1C[C@H](N)[C@@H](O)[C@H](C)O1 | 743 nM (active) | 
31 | CCC[C@@H](C=O)NC(=O)[C@H](CC(C)C)NC(=O)[C@H](CC(C)C)NC(=O)OCc1ccccc1 (Cbz-Leu-Leu-[Nva]-aldehyde) | 590 nM (active) | 
32 | CC(C)OC(=O)[C@H](C)N[P@](=O)(OC[C@H]1O[C@@H](n2ccc(=O)[nH]c2=O)[C@](C)(F)[C@H]1O)Oc1ccccc1 | inactive | 
33 | CCCCC(=O)O[C@]1(C(=O)CO)[C@@H](C)C[C@H]2[C@@H]3CCC4=CC(=O)C=C[C@]4(C)[C@@]3(F)[C@@H](O)C[C@@]21C | 37.2 nM (active) | 
34 | C[C@H]1C[C@H]2[C@@H]3CCC4=CC(=O)C=C[C@]4(C)[C@@H]3C(=O)C[C@]2(C)[C@@]1(O)C(=O)CO | inactive | 
35 | Cc1cc(O)c2c(c1)C(=O)c1cccc(O)c1C2=O | inactive | 
36 | COc1cc(N2CCC(C(N)=O)CC2)ccc1Nc1nc(N)c(Cl)c(Nc2ccccc2S(=O)(=O)C(C)C)n1 | 5900 nM (active) | 
37 | Nc1nc(=O)n([C@H]2CSC(CO)O2)cc1F (stereo not given in full) | inactive | 
38 | COc1cc([C@@H]2c3cc4c(cc3[C@H](O)[C@H]3COC(=O)[C@@H]23)OCO4)cc(OC)c1OC | 187 nM (active) | 
39 | c1cncc(CN2CCC(n3ncc4c(N5CCOCC5)nc(-c5ccc6[nH]ccc6c5)nc43)CC2)c1 | 2640 nM (active) | 
40 | N#CNC(=NCCCCCCOc1ccc(Cl)cc1)Nc1ccncc1 | 3 nM (active) | 
